# MCF10A rerep = inducers of DNA re-replication in MCF 10A breast cells. MCF 10A DNA re-replication, Hoechst nuclear intensity, 48 h. Potency, µM (highest dose often 46.1 µM), without a hit: at the top dose activity, positive = re-replication, hits mostly activators. 350,000 tested, 2.9% active. AID 624296; note: % of control where 0% means no effect; nearly all actives have a fitted effect of over 50% in size
# SW480 rerep = DNA re-replication induction in SW480 cells | Potency, µM (series often up to 46.1 µM), for the others: top-dose re-replication activation, most hits filed as activators | 340,000 tested, 1.8% active | SW480 DNA re-replication, Hoechst DNA content imaging, 48 h; note: % of control where 0% means no effect; nearly all actives have a fitted effect of over 55% in size
#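 Hoechst fluorescence of nuclei (405 nm excitation, 500-530 nm emission) measured by plate-scanning imager after 48 hr compound exposure at 37 C; re-replication scored as increased number of nuclei with elevated intensity.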
# KB-V1 MDR tox = KB-V1 MDR subline cytotoxicity; KB-V1 MDR cells viability, CellTiter-Glo, 72 h; 400,000 tested, 3.4% active; Potency, µM (highest dose often 46.1 µM), most hits filed as cytotoxic; note: % is set by controls: 0 for no effect and ±100 for the full control effect; nearly all actives have a fitted effect of over 60% in size
#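 Following 72 h at 37 degrees C with compound, KB-V1 cell viability was read by CellTiter-Glo luminescence, medium being phenol-red-free DMEM plus 10% FBS; concentration-response parameters came from normalized, curve-fitted qHTS data.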
# TSG101-PTAP inh = blocks PTAP/TSG101 interaction to inhibit HIV-1 budding; Potency, µM (top dose mostly 115 µM), for the others: at the highest dose activity change, negative = inhibition, usual class: inhibitors; 340,000 tested, under 10 active; Q99816; AID 493005; Fluorescence polarization, FITC-PTAP peptide / Tsg101 binding; active = well fitted inhibition curve with a large enough effect in the main read-out, with a control signal flat, not every such curve was filed as active; inconclusive = small, poorly fitted or top-dose-only effect, or effect the other way, or a change in a side signal; inactive = no such curve, though single readings can be large or run the other way; note: % of control where 0% means no effect
# Target sequence (Q99816 whole entry, looked up): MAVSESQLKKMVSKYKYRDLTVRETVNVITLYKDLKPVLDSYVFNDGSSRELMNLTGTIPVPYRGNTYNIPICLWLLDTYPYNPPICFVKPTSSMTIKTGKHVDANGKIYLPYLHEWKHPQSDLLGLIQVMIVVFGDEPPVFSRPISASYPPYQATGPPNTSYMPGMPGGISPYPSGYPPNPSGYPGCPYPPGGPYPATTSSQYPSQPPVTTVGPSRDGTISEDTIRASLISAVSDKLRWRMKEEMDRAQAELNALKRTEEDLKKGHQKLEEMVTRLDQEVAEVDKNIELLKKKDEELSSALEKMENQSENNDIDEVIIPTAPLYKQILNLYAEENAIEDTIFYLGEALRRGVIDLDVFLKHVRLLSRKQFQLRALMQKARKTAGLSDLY
#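 Fluorescence anisotropy tracks displacement of a FITC-tagged PTAP peptide (50 nM) from the Tsg101 binding domain (10 uM), following a 20 min room-temperature incubation at pH 7.5.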
# PINK1 expr mod = PINK1 expression modulation | PINK1 immunofluorescence, high-content cytometry, 24 h | Potency, µM (series often up to 76.6 µM), for the others: at the top dose activation (PINK1 increase), hits mostly activators | 410,000 tested, 0.2% active; active = well fitted activation curve with a large enough effect; inconclusive = small, poorly fitted or top-dose-only effect; cell line not stated here; note: % of control where 0% means no effect; nearly all actives have a fitted effect of over 65% in size
#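 Decision-based qHTS: stable cells, 24 h exposure to five compound concentrations, CCCP as control. Fixed cells stained for PINK1 plus nuclear, mitochondrial and cell markers, cytometer read.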
# KB-3-1 tox = KB-3-1 parental cell cytotoxicity; 400,000 tested, 1.4% active; KB-3-1 viability, CellTiter-Glo ATP luminescence, 72 h; Potency, µM (doses to about 46.1 µM), hits mostly cytotoxic; AID 1347075; note: % is set by controls: 0 for no effect and ±100 for the full control effect; nearly all actives have a fitted effect of over 60% in size
#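 Cytotoxicity measured as CellTiter-Glo luminescence after 72 h at 37 C. Compound titrations were pinned onto drug-naive KB-3-1 parental adenocarcinoma cells grown in DMEM with 10% FBS, and normalized data fitted to concentration-response curves.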
# Numbers without * were called inactive; i = inactive; ? = inconclusive; . = no result given; ! = not confirmed by another sample; [ ] = dose if it differs, or a comment. Sampled rows, rich in hits. Any-hit rate of the full collection: about 6.8%. Unless noted, calls come from the whole dose curve; as a rule, active = well fitted curve in the direction sought with a large enough effect; inconclusive = small, poorly fitted or top-dose-only effect, or another doubt; inactive = no such curve, though single readings can be large; an effect the other way counts as inactive or inconclusive. Potency is the fitted concentration of half-maximal effect.
SMILES,MCF10A rerep,SW480 rerep,KB-V1 MDR tox,TSG101-PTAP inh,PINK1 expr mod,KB-3-1 tox
Cn1c(Cc2ccccc2)nnc1SCC(=O)c1ccc(Br)s1,-1%,-4%,13µM*,-5%,3%,?
O=C(NC1CCCCC1)N1CCN(c2nc(-c3ccccc3)cs2)CC1,?,1%,12µM*,-2%,-1%,i
COc1cccc(-n2nnc3c(=O)n(CC(=O)N4CCC(Cc5ccccc5)CC4)cnc32)c1,-3%,-9%,5.2µM*,1%,14%,?
CCN(CCCNC(=O)CSc1cc(=O)n(C)c2cc(Cl)ccc12)c1ccccc1,.,.,i,.,1%,i
N#CC1=C(N)Oc2c(ccc3cccnc23)C1c1ccccc1 (stereo not drawn),15µM*,5.2µM*,i,-5%,8%,5.2µM*
COc1ccc(-c2nc3cc(F)ccc3cc2CN(C(=O)c2ccc3c(c2)OCO3)C2CC2)cc1,.,.,.,.,0%,.
CN(C)CC(C)(C)CNC(=O)c1cnn(-c2nccc(-c3ccc4c(c3)OCO4)n2)c1-c1ccco1,.,.,.,.,-1%,.
CCOc1cc(C)c(C(C)C)cc1S(=O)(=O)n1cnc(C)c1,9.2µM*,?,?,-4%,8%,?
O=C(CCCCCNC(=O)c1ccccc1)N/N=C/c1ccccc1O,?,5.8µM*,?,0%,2%,i
COc1ccc(-n2c(CNC(=O)c3cccc4ccccc34)nnc2SC)cc1,.,.,.,.,3%,.
CCc1c(-c2ccc(OC)cc2)ncn1Cc1cccc(-c2ccccc2)c1,.,.,16µM*,.,.,?
OC(c1ccccc1)(c1ccccc1)C1CCN(CCCOc2cccc(OC(F)(F)F)c2)CC1,.,.,i,.,-1%,?
Cc1ccc(NC(=O)CNCc2ccc(Cl)cc2Cl)cc1S(=O)(=O)N(C)C,23%,5%,13µM*,-3%,4%,?
O=C(NC1CCCCC1)c1ccc2c(c1)sc1nc(-c3ccccc3)cn12,.,.,.,.,5%,.
N#CC1=C(N)C(C#N)(C#N)[C@H](c2c(F)cccc2F)[C@H]2CC3(CC=C12)OCCO3,4.1µM*,3.3µM*,?,-13%,7%[38.3 µM],6.5µM*
OC1CCN(Cc2ccc3c(c2)CN(Cc2ccc(Oc4ncccn4)cc2)CCO3)CC1,.,.,.,.,2%,.
COC(=O)C1=CN(c2ccc(OC)cc2OC)C(N)=C(C#N)C1c1ccc(OC)cc1 (stereo not drawn),.,.,?,.,.,i
C[C@H](C(=O)O)c1cccc(Oc2ccccc2)c1,3%[20.6 µM],-2%[20.6 µM],.,.,.,.
Cc1ccc(C)c(S(=O)(=O)Nc2ccccc2C(=O)Nc2cc(C)on2)c1,?,?,i,-3%,0%[38.3 µM],?
O=C(N/N=C/c1cc2c3c(c1O)CCCN3CCC2)c1ccccc1O,13µM*,9.2µM*,?,-7%,?,4.1µM*
Cc1cccn2c(=O)c(C=O)c(N3CC(C)OC(C)C3)nc12 (stereo not drawn),-1%,-4%,i,0%,0%,i
O=C(Nc1ccccc1N1CCCC1)C1CCN(S(=O)(=O)c2ccc(F)cc2)CC1,-2%,?,8.2µM*,-4%,-2%,?
CCOC(=O)N1CCc2c(sc3c2c(=O)n(Cc2ccccc2)c(=O)n3Cc2ccccc2Cl)C1,.,.,.,.,0%,.
CC(C)(C)NC(=O)NC(=O)CN1CCN(c2ccc(O)cc2)CC1,27%,3%,?,-2%,2%,21µM*
Cc1ccc(C(=O)Nc2ccc3c(c2)N(C)C(=O)c2ccccc2S3)cc1F,.,.,6.5µM*,.,3%,8.2µM*
SMILES,MCF10A rerep,SW480 rerep,KB-V1 MDR tox,TSG101-PTAP inh,PINK1 expr mod,KB-3-1 tox
CCn1c(-c2ccccc2F)nc2cc(C(=O)NCc3ccc(C)o3)cc(NC(C)=O)c21,.,.,.,.,0%,.
CC(=O)c1c(C(C)=O)c(C)n(-c2ccc(C)c(NC(=O)c3ccccc3Cl)c2)c1C,-6%,8%,3.7µM*,.,-3%[38.3 µM],i
Cc1ccccc1C1(CC(=O)N2CCCC2c2nccs2)CC(=O)N(C2CCCC2)C1=O (stereo not drawn),.,.,.,.,0%,.
C/C(=N\NC(=O)c1cc(C)nc2ccccc12)c1ccc([N+](=O)[O-])cc1,1%,-2%,i,-6%,-1%,i
CCCNc1c(NS(=O)(=O)c2ccc(C(C)(C)C)cc2)c(=O)oc2ccccc12,2%,-17%,?,-4%,-1%,i
Cc1nn(-c2cccc(Cl)c2)c2c1C(c1ccncc1)C(C#N)=C(N)O2 (stereo not drawn),?,-4%,i,-4%,0%,i
CC(=O)Nc1ccc(Oc2sc(C(=O)c3ccccc3)c(N)c2C#N)cc1,21µM*,?,i,-1%,-2%,i
c1cncc(OC2CCN(Cc3ccc4c(c3)CN(Cc3nc5ccccc5s3)CCO4)CC2)c1,.,.,.,.,0%,.
O=C(CCC(=O)NCc1ccccc1)NCc1ccccc1,3%,2%,i,3%,-1%,i
C/C(=N\NC(=O)c1ccc(CN2CCc3ccccc3C2)cc1)c1ccccc1O,23µM*,21µM*,?,0%,-1%,15µM*
CCOC(=O)C(NC(=O)c1ccccc1Cl)(Nc1ccc(C)c(C)c1)C(F)(F)F (stereo not drawn),-68%,4.1µM*,?,-5%,-3%,i
O=C1c2cccc(OCc3ccc(F)cc3)c2CCN1Cc1ccc(F)cc1,21µM*,8%,3.3µM*,-10%,13%,2.9µM*
COC(=O)C1=CN(c2ccc(OC)cc2)C(N)=C(C#N)C1c1ccc(OC)cc1 (stereo not drawn),.,.,i,.,.,i
CCN(CC)c1ccc(/C=N/N(c2ccccc2)c2ccccc2)c(O)c1,?,?,16µM*,1%,7%,i
COc1cccc(N/C(SCc2ccccc2Cl)=C(/C#N)C(=O)NCc2cccs2)c1,23%,8%,15µM*,-2%,1%,i
Cc1ccc2nc3c(cc(C(=O)NCCc4ccccc4)c(=N)n3CCN3CCOCC3)c(=O)n2c1,18µM*,5.2µM*,?,-7%,5%,i
O=C1CCCc2c1cc(-c1ccccc1)n2-c1ccccc1,26%,-9%,12µM*,2%,3%[38.3 µM],16µM*
O=C(NCc1ccc(F)cc1)c1ccc(S(=O)(=O)Nc2cccc(C(F)(F)F)c2)cc1,?,1%,15µM*,0%,24%,?
